Screens (PubChem BioAssay)
DT40 TDP1 no CPT: qHTS for Inhibitors of human tyrosyl-DNA phosphodiesterase 1 (TDP1): qHTS in cells in absence of CPT. DT40 Tdp1-/- hTDP1 cells, no CPT, ATP luminescence, 48 h. Potency, µM (series often up to 46.2 µM), for inactives: at the highest dose activity change, negative = growth inhibition, actives largely listed as inhibitors. actives 15% (n = 420,000). AID 686978, 2013; also: % is scaled to controls: 0 for no effect and ±100 for the full control effect; nearly all actives have a fitted effect of over 55% in size
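Chicken DT40 Tdp1-/- cells complemented with human TDP1, screened without camptothecin (DMSO vehicle only), 400 cells/well. Compounds pin-transferred, cells incubated at 37 °C for at least 48 hr. Growth read as ATP-dependent luminescence (CellTiter-Glo, 30 min at RT).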
HepG2 viability: kills HepG2 cells in TGF-b inhibitor counter-screen; HepG2 CAGA-GFP viability, ATP luminescence, 18 h; Potency, µM (titrated, usually from 46.1 µM), for the others: at the top dose activity change, negative = cytotoxicity, hits mostly cytotoxic; actives 0.76% (n = 410,000)
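CellTiter-Glo luminescence gave cytotoxicity after 18 hours at 37 degrees C. The cells were HepG2 CAGA-GFP in 1% FBS DMEM, stimulated with 500 pg/mL TGF-beta after compound addition. %Activity was normalised to no-cell wells (complete cell-killing) and DMSO (no toxicity), and curves were fitted and classified.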
ATXN2 expr inh: reduces ATXN2 reporter expression in HEK-293 cells. actives 0.72% (n = 360,000). HEK-293 ATXN2-luciferase reporter, luminescence, 24 h. Potency, µM (titrated, usually from 57 µM), without a hit: at the top dose activity change, negative = inhibition, actives largely listed as inhibitors. AID 1745845; also: % is scaled to controls: 0 for no effect and ±100 for the full control effect; nearly all actives have a fitted effect of over 55% in size
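ATXN2-luciferase reporter cells (luciferase flanked by upstream and downstream ATXN2 gene portions) were treated 24 h at 37 °C with compounds at up to 57 uM. SteadyGlo luminescence gave expression; GF-AFC fluorescence gave viability.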
TGFb SMAD3 inh: blocks TGF-b signaling. HepG2 CAGA-GFP TGF-b/SMAD3 reporter, GFP fluorescence, 18 h; TGF-beta stimulated, 500 pg/mL final. Potency, µM (titrated, usually from 46.1 µM), inactives show at the top dose activity, negative = inhibition, actives largely listed as inhibitors. actives 1.2% (n = 410,000). AID 588855; also: % is scaled to controls: 0 for no effect and ±100 for the full control effect; nearly all actives have a fitted effect of over 65% in size
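Inhibition was scored as loss of TGF-beta-induced (500 pg/mL final, 18 hours, 37 degrees C) GFP in HEPG2 cells carrying a CAGA-GFP reporter, in DMEM with 1% FBS. Well GFP was summed per cell; Activity was normalised to unstimulated and stimulated DMSO wells, then concentration-response fitting.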
TDP1 cell CPT: growth inhibition of DT40 Tdp1-/-;hTDP1 cells with camptothecin (screen for TDP1 inhibitors) | chicken DT40 Tdp1-/-;hTDP1 cells + 20 nM CPT, ATP luminescence, 48 h | Potency, µM (top dose mostly 46.2 µM), for the others: at the top dose activity change, negative = growth inhibition, hits mostly inhibitors | actives 12% (n = 420,000) | AID 686979; also: % is scaled to controls: 0 for no effect and ±100 for the full control effect; nearly all actives have a fitted effect of over 55% in size
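Cell growth measured by CellTiter-Glo luminescence after a minimum 48 h, 37 C compound exposure with 20 nM CPT in Tdp1-knockout DT40 cells stably expressing hTDP1, seeded 400/well; qHTS titration format.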
ATXN viability: cell viability loss in ATXN counter-screen | AID 651635 | Potency, µM (doses to about 56.7 µM), actives largely listed as cytotoxic | actives 0.49% (n = 400,000) | S2 cells (HEK-293 line with an ATXN2-luciferase reporter) viability, CellTiter-Fluor protease fluorescence, 24 h; also: nearly all actives have a fitted effect of over 40% in size
Starred values were filed as active, the others as inactive; i = inactive; ? = inconclusive; · = not tested or not shown; [ ] = another dose, or the depositor's remark. Most compounds without a hit are left out; they make up all but 17% or so of the library. Calls follow the shape of the dose curve; as a rule, active = well fitted curve in the direction sought with a large enough effect; inconclusive = small, poorly fitted or top-dose-only effect, or another doubt; inactive = no such curve, though single readings can be large; an effect the other way counts as inactive or inconclusive. Potency is read from the fitted curve at half-maximal effect.

SMILES	DT40 TDP1 no CPT	HepG2 viability	ATXN2 expr inh	TGFb SMAD3 inh	TDP1 cell CPT	ATXN viability
CCCCCCCCN1C(=O)[C@H](CC(=O)NCc2cccs2)C[C@@]2(C(=O)OC)CC(C)(C)CC=C12	8.2µM*	·	·	·	14.6µM*	·
O=S(=O)(NCCc1nnc2ccc(SCc3cccc(Cl)c3)nn12)c1ccccc1	18.4µM*	-29.1%	·	?	14.6µM*	·
COc1ccccc1N1CCN(c2ncnc3c2nc2n3CCCC2)CC1	18.4µM*	-30.1%	?	?	18.4µM*	?
CCC(=O)Nc1nc(-c2ccccc2)ns1	-17.2%	-21.3%	·	-17.5%	-17.7%	·
Cc1ccc(-c2nc3cc(Cl)ccc3o2)cc1NC(=O)c1cc([N+](=O)[O-])ccc1N1CCOCC1	-29.3%	-24.1%	30.0%	-40.4%	-22.1%	i
CC(C)C(=O)NNS(=O)(=O)c1ccccc1[N+](=O)[O-]	-4.0%	15.8µM*	-2.1%	-3.2%	5.0%	i
O=[N+]([O-])c1ccccc1/C=N/Nc1nccnc1Cl	-7.5%	-43.9%	46.1%	-0.3%	0.1%	i
Cc1[nH]n(-c2nc(-c3cccc([N+](=O)[O-])c3)cs2)c(=O)c1C	20.6µM*	-31.1%	36.9%	-5.1%	?	i
O=C(O)CNC(=O)CCCn1nnc2ccccc2c1=O	26.3%	0.6%	-18.3%	3.6%	0.0%	i
Cc1ccc2oc(=O)c3cnn(CC(=O)Nc4cc(-c5cccc(F)c5)no4)c3c2c1	5.7%	-1.2%	13.4%	0.2%	1.0%	i
CCc1ccc(NC(=O)CSC2=Nc3ccccc3C3=NC(CC(=O)NC4CCCCC4)C(=O)N23)cc1 (stereo unspecified)	9.2µM*	-31.8%	·	-8.5%	11.6µM*	·
Cc1ccc(NC(=O)CNC(=O)c2ccco2)cc1	8.8%	-0.6%	30.7%	1.7%	2.2%	i
COC(=O)N/N=C\c1cc(Br)ccc1OCc1ccccc1	?	-18.6%	23.9%	-13.2%	?	i
Oc1ccc(C=NNc2ccccn2)c(O)c1	2.91µM*	0.6%	?	-6.0%	4.11µM*	?
c1ccc(C[C@H]2CN=C(Nc3ccccc3)N2CCC2CCCC2)cc1	14.6µM*	-14.3%	-18.8%	-1.6%	?	i
CC(C)c1ccc(/C=N/NC(=O)c2ccccc2Cl)cc1	2.91µM*	24.7%	-15.5%	-13.0%	4.11µM*	?
CCn1c(NCc2ccccc2NS(=O)(=O)c2ccc(C)cc2)nc2ccccc21	18.4µM*	-0.4%	-26.3%	-23.1%	16.4µM*	i
COc1ccccc1C(=O)Nc1ccc2c(c1)CCCN2C(=O)c1ccccc1	13µM*	12.6µM*	-13.9%	2.5%	16.4µM*	i
C=CCn1c(=O)c2c(nc(-n3nc(C)cc3C)n2C)n(C)c1=O	5.6%	-1.3%	·	12.3%	-19.4%	i
CCCCOC(=O)c1ccc(NC(=O)C(=O)NCc2ccco2)cc1	-24.3%	-20.3%	-13.7%	0.0%	0.4%	i
O=C(Cc1cccc2ccccc12)N/N=C/c1ccc(O)c([N+](=O)[O-])c1	-16.0%	-0.2%	-9.8%	7.0%	20.0%	i
CCC1C(=O)NCCN1Cc1ccc2c(c1)CN(Cc1ccc(F)c(OC)c1)CCO2 (stereo unspecified)	-7.5%	·	·	·	-6.2%[9.04 µM]	i
COc1ccc(-c2c(-c3cc(OC)c(OC)c(OC)c3)noc2C)cn1	0.581µM*	-1.1%	2.6%	?	0.581µM*	?
CCCN(CCC)C(=O)C1CCCN(c2ncnc3onc(-c4ccc(F)cc4)c23)C1 (stereo unspecified)	16.4µM*	4.8%	1.7%	1.3%	5.17µM*	i
CCc1ccc(CNC(=O)C2CCN(S(=O)(=O)N3CCCCC3)CC2)cc1	23.1µM*	-15.1%	·	0.3%	?	i
COc1ccccc1C(=O)Nc1ccc2c(c1)nc1n2CCN(C2CCCCC2)C1	23.1µM*	-17.2%	?	-16.1%	14.6µM*	i
Cc1ccc(Cl)cc1-n1ncc2c(Nc3ccc4c(c3)OCCO4)ncnc21	?	-2.8%	22.9%	-0.4%	25.9µM*	i
O=C(O)Cn1c(-c2cccs2)cc2cc(Cl)ccc21	0.5%	-3.3%	·	·	-18.0%	·
Cc1ccc(C)c(C(=O)CSc2nc3cc(C(=O)NC4CCCC4)ccc3c(=O)n2CC2CCCO2)c1 (stereo unspecified)	8.2µM*	-4.0%	8.7%	1.0%	18.4µM*	i
